Counter-ions that a name gives are not always drawn.
Key:
Assay in all cases: Euclidean distance of Cell Painting phenotypic profile (signed KS, 77 features) to DMSO centroid (dimensionless distance); 5 or 10 uM (library dependent); higher = stronger phenotypic change vs DMSO (phenoactivity)
Settings in all cases: 48 h
[1] = system: 786-O
How it was run: (§1)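 Five cancer lines, together with a healthy fibroblast line, received library compounds for 48 h at a library-dependent 10 or 5 uM and 0.1% DMSO final. Harmony then derived 77 features from confocal 20X images (9 fields/well) of the stained cells, scoring each as a signed Kolmogorov-Smirnov statistic against same-plate vehicle wells. After plate-position correction, correlation weighting and replicate averaging at the top dose, phenoactivity was taken as each profile's Euclidean distance to the median vehicle profile.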

[2] = system: A549
How it was run: as §1

[3] = system: DU145
How it was run: as §1

[4] = system: FB
How it was run: as §1

[5] = system: HEPG2
How it was run: as §1

[6] = system: OVCAR4
How it was run: as §1

Structure (SMILES)	Euclidean distance [1]	Euclidean distance [2]	Euclidean distance [3]	Euclidean distance [4]	Euclidean distance [5]	Euclidean distance [6]
NCCc1ccc(O)c(O)c1 [Dopamine HCl]	1.84	0.481	0.944	1.26	0.844	3.26
Oc1c2ccccc2c2c3c(cccc13)N=N2	1.18	1.08	0.792	0.94	1.13	0.655
C[C@@H]1COCCN1c1cc(C2([S@](C)(=N)=O)CC2)nc(-c2cc[nH]c3nccc2-3)n1	2.52	2.73	2.21	3.12	2.29	2.88
O=C(O)CCNC(=O)c1ccc(/N=N/c2ccc(O)c(C(=O)O)c2)cc1 [Balsalazide disodium]	0.73	0.808	0.796	0.76	0.576	0.971
Cc1cnc(-c2cnc(NCCNc3ccc(C#N)cn3)nc2-c2ccc(Cl)cc2Cl)[nH]1	1.86	2.18	1.61	1.12	1.15	1.13
CCc1oc2ccccc2c1C(=O)c1cc(Br)c(O)c(Br)c1 [Benzbromarone]	0.882	0.749	0.48	1.01	0.723	1.14
COc1ccc2cc1Oc1ccc(cc1)C[C@H]1c3cc(c(OC)cc3CCN1C)Oc1c(O)c(OC)cc3c1[C@H](C2)N(C)CC3 [Fangchinoline]	4.67	4.12	3.78	4.61	5.01	4.4
Cc1ccc(C(=O)Nc2ccc(CN3CCN(C)CC3)c(C(F)(F)F)c2)cc1C#Cc1cnc2cccnn12	4.62	4.2	6.75	1.08	4.93	4.29
CC(C)(C)C#Cc1cc(N(C(=O)[C@H]2CC[C@H](C)CC2)[C@H]2CC[C@H](O)CC2)c(C(=O)O)s1 [VX-222 (VCH-222. Lomibuvir)]	0.681	0.474	1.14	0.678	2.05	0.601
COc1cc2nccc(Oc3ccc(NC(=O)C4(C(=O)Nc5ccc(F)cc5)CC4)cc3)c2cc1OC	2.21	2.82	1.36	3.32	2.4	3.08
C[C@H]1CNCCCN1S(=O)(=O)c1cccc2cncc(F)c12 [Ripasudil (K-115) hydrochloride dihydrate]	2.28	0.784	2.78	2.01	1.34	1.12
C[N+]1(C)[C@@H]2CC[C@H]1C[C@@H](OC(=O)C(O)c1ccccc1)C2 (stereo partly drawn) [Homatropine Methylbromide]	0.885	1.85	1.26	1.47	0.52	0.995
CC(=O)O[C@H]1C[C@@H]2CC[C@@H]3[C@H](CC[C@@]4(C)[C@H]3C[C@H]([N+]3(C)CCCCC3)[C@@H]4OC(C)=O)[C@@]2(C)C[C@@H]1N1CCCCC1 [Vecuronium Bromide]	1.85	1.53	1.34	1.07	0.966	1.28
Cc1[nH]c(/C=C2\C(=O)Nc3ccc(S(=O)(=O)Cc4c(Cl)cccc4Cl)cc32)c(C)c1C(=O)N1CCC[C@@H]1CN1CCCC1	3.99	4.22	1.16	2	1.59	4.7
C=CCc1ccc(O)c(-c2ccc(O)c(CC=C)c2)c1 [Honokiol]	0.998	0.732	1.22	1.46	1.39	1.18
OC(CCCN1CCCCC1)(c1ccccc1)c1ccccc1 [Diphenidol HCl]	1.04	0.66	0.884	0.867	0.89	1.09
CC(C)(Oc1ccc(C2CC2(Cl)Cl)cc1)C(=O)O (stereo not drawn) [Ciprofibrate]	1.02	0.831	0.853	0.589	0.698	1.05
COc1ccccc1OCCNCC(O)COc1cccc2[nH]c3ccccc3c12 (stereo not drawn) [Carvedilol]	1.59	1.04	1.42	1.64	2.22	1.86
N[C@@H](Cc1c[nH]c2ccccc12)C(=O)O [L-Tryptophan]	0.689	1.11	0.644	0.569	0.851	1.36
CC(C)N1CCN(c2ccc(Nc3ncc4cc5n(c4n3)C3(CCCCC3)CNC5=O)nc2)CC1	3.19	1.63	2.41	3.71	2.1	2.34
Cc1onc(-c2ccccc2)c1-c1ccc(S(N)(=O)=O)cc1 [Valdecoxib]	1.12	1.19	0.983	1.21	0.509	1.58
CCN(CCO)CCCC(C)Nc1ccnc2cc(Cl)ccc12 (stereo not drawn) [Hydroxychloroquine Sulfate]	3.48	3.08	2.6	5.29	2.92	3.58
Brc1c(NC2=NCCN2)ccc2nccnc12 [Brimonidine Tartrate]	0.514	0.618	0.478	0.739	0.644	0.833
Cc1[nH]nc2ccc(-c3cncc(OC[C@@H](N)Cc4ccccc4)c3)cc12	4.66	4.28	3.94	5.02	3.37	5.52

Structure (SMILES)	Euclidean distance [1]	Euclidean distance [2]	Euclidean distance [3]	Euclidean distance [4]	Euclidean distance [5]	Euclidean distance [6]
C[C@@H](c1ncncc1F)[C@](O)(Cn1cncn1)c1ccc(F)cc1F [Voriconazole]	1.9	1.17	0.9	1.01	0.988	1.25
O=C(O)CCC(=O)c1ccc(-c2ccccc2)cc1 [Fenbufen]	0.582	1.6	0.988	0.916	0.887	1.11
Cc1nnc(SCC2=C(C(=O)O)N3C(=O)[C@@H](NC(=O)Cn4cnnn4)[C@H]3SC2)s1 [Cefazolin Sodium]	0.929	0.587	0.958	0.961	1.06	1.27
O=C(OCCOCCO)c1ccccc1Nc1cccc(C(F)(F)F)c1 [Etofenamate]	0.974	0.683	1.59	1.79	0.744	0.722
CNC(=O)c1ccc(-c2cnc3ncc(Cc4ccc5ncccc5c4)n3n2)cc1F	1.36	0.853	0.871	0.899	0.745	0.726
CCc1nc(-c2cccc(C)c2)c(-c2ccnc(NC(=O)c3ccccc3)c2)s1	1.58	0.983	1.46	1.37	1.19	1.34
CC[C@H]1OC(=O)[C@H](C)[C@@H](O[C@H]2C[C@@](C)(OC)[C@@H](O)[C@H](C)O2)[C@H](C)[C@@H](O[C@@H]2O[C@H](C)C[C@H](N(C)C)[C@H]2O)[C@](C)(O)C[C@@H](C)[C@@H]2N[C@@H](COCCOC)O[C@H]([C@H]2C)[C@]1(C)O [Dirithromycin]	0.963	1.37	0.758	1.06	1.27	1.41
O=C(c1cc(Cc2n[nH]c(=O)c3ccccc23)ccc1F)N1CCN(C(=O)C2CC2)CC1	1.56	1.23	0.958	1.7	1.21	1.11
CCN(CC)CCOc1ccc2c(c1)C(=O)c1cc(OCCN(CC)CC)ccc1-2 [Tilorone dihydrochloride]	2.8	3.87	2.37	5.04	4.45	3.1
N#CCNC(=O)c1ccc(-c2ccnc(Nc3ccc(N4CCOCC4)cc3)n2)cc1 [Momelotinib (CYT387)]	2.83	3.71	3.36	3.49	2.74	2.48
O[C@@H](COc1cccc2ncccc12)CN1CCN(C2c3ccccc3[C@@H]3[C@H](c4ccccc42)C3(F)F)CC1 (stereo partly drawn)	1.12	1.33	0.754	0.764	0.675	1.43
Nc1nc(NC2CC2)c2ncn([C@H]3C=C[C@@H](CO)C3)c2n1 [Abacavir]	1.46	0.752	1.02	1.21	0.494	1.25
O=C(O)CCn1c2c(c3ccccc31)C[C@H](NS(=O)(=O)c1ccc(F)cc1)CC2 [Ramatroban]	0.593	0.487	0.969	0.538	1.42	0.778
COc1ccccc1S(=O)(=O)Nc1ccc2c(c1)CN(C)C(=O)N2	1.98	1.83	1.91	2.84	2.74	1.87
C=C1/C(=C\C=C2/CCC[C@]3(C)[C@@H]([C@H](C)CCCC(C)(C)O)CC[C@@H]23)C[C@@H](O)C[C@@H]1O [Calcitriol]	1.91	1.1	1.24	2.23	0.859	1.36
CCN1C(=O)C=CC1=O [N-Ethylmaleimide (NEM)]	3.6	1.27	1.23	1.58	0.6	1.06
C#C[C@]1(O)CC[C@H]2[C@@H]3CCC4=Cc5oncc5C[C@]4(C)[C@H]3CC[C@@]21C [Danazol]	1.02	1.02	1.43	0.594	1.3	1.02
O=C(CCCN1CCN(c2ccccn2)CC1)c1ccc(F)cc1 [Azaperone]	0.919	0.568	0.729	0.828	0.758	1.09
Cc1ccc(-c2cc(C(F)(F)F)nn2-c2ccc(S(N)(=O)=O)cc2)cc1 [Celecoxib]	1.6	1.23	1.67	1.09	1.08	1.37
COC(=O)Nc1nc2cc(C(=O)c3ccccc3)ccc2[nH]1 [Mebendazole]	3.02	3.03	3.69	2.58	3	2.7
C#C[C@]1(O)CC[C@H]2[C@@H]3CCc4cc(O)ccc4[C@H]3CC[C@@]21C [Ethinyl Estradiol]	1.42	0.969	1.83	1.09	0.768	1.82
C[C@H](N)[C@H](O)c1cccc(O)c1 [Metaraminol Bitartrate]	0.87	0.731	0.8	1.26	0.768	0.946
CC(C)OC(=O)C(C)(C)Oc1ccc(C(=O)c2ccc(Cl)cc2)cc1 [Fenofibrate]	1.18	0.803	0.9	1.1	1.75	1.73
CCOC(=O)[C@H](CCc1ccccc1)N[C@@H](C)C(=O)N1CCC[C@H]1C(=O)O [Enalapril Maleate]	1.04	0.697	0.694	0.816	0.78	1.28
